From ChEMBL document CHEMBL4513216, “Probing the Open Global Health Chemical Diversity Library for Multistage-Active Starting Points for Next-Generation Antimalarials” (ACS Infect Dis, 2020)
Screen size: about 68,000 compounds; about 2,700 (4%) showed an effect of 50% or more. The list comes from a sample in which strong results are over-represented; it also holds similar structures and randomly drawn compounds.

The compounds below were run on Plasmodium berghei (assay: Screen against P. berghei liver stage (PbLuc), transformed with Luciferase, at 2uM). Details: tested at 2 uM.
Assay type: functional, HepG2

SMILES | INHIBITION
C[C@@H]1CN(C(=O)c2cccs2)C[C@]12CCN(CCN(C)C)C2=O | 6.12%
CN(C)c1cc2c(nn1)CCN(C(=O)C1Cc3ccccc3O1)C2 (stereo unspecified) | 11.24%
CCc1cnc(CN(C(C)=O)C2CCN(Cc3nccn3C)C2)o1 (stereo unspecified) | 10.22%
O=C(Cc1ccon1)N1CCc2cc(Br)sc2C1 | -10.14%
COc1cccc(CN2CCCC3(CCN(C(=O)c4ccco4)C3)C2)c1 (stereo unspecified) | 8.37%
CCOc1ccccc1CNC(=O)NCC(c1cnn(C)c1)N(C)C (stereo unspecified) | 71.95%
Cc1cc(C)c(S(=O)(=O)Nc2cccc3c2OCCO3)cc1C(=O)O | -49.16%
CCOc1ncccc1Cn1cc(-c2nccn2C)nn1 | -3.38%
C[C@@H]1CN(C(=O)CCc2nncn2C)CC[C@@]1(O)C1CCC1 | 12.43%
COc1ncnc(N)c1CNCCc1ccc(-n2cccn2)cc1 | 18.37%
Cc1cc(C(F)(F)F)nn1CCCNC(=O)C1CCN(S(C)(=O)=O)CC1 | 40.25%
CCc1nn(C)c2[nH]nc(NC(=O)c3cccnc3OC)c12 | -3.4%
NC(=O)CN1C(=O)CO[C@H]2CN(Cc3ccccc3)C[C@H]21 | 41.93%
Cc1cc(NC(=O)CN2CCn3c(nnc3C3CC3)C2)on1 | 17.12%
CNC(=O)[C@@H]1COC[C@H]2CN(C(=O)c3cccc(OC)c3)C[C@H]21 | 11.6%
Cc1csc(C2(NCc3csc(C4CC4)n3)CCCC2)n1 | -9.69%
COc1c(F)ccc(C(=O)N2CC[C@H](CO)[C@@H](O)C2)c1F | -15.37%
Cc1ccc(S(=O)(=O)Cc2noc([C@@H]3C[C@@H](O)CN3C)n2)cc1 | 32.59%
COc1c(CNC2CCC(O)CC2)c(C(C)C)nn1C (stereo unspecified) | 11.2%
Cc1csc(C2CCCN(C(=O)c3cnn4ccc(C)nc34)C2)n1 (stereo unspecified) | 14.96%
CS(=O)(=O)Cc1ccc(C(=O)N2CCCC(n3cncn3)C2)o1 (stereo unspecified) | 12.7%
CCN1CCN(C(=O)c2[nH]c3ccccc3c2Cl)[C@H]2CS(=O)(=O)C[C@H]21 | 25.65%

SMILES | INHIBITION
Cc1ccc2nc(C3CCCN3Cc3nnc(C)s3)[nH]c2c1 (stereo unspecified) | 78.16%
Cc1ccc(C(O)CNC(=O)Nc2cc(C)nn2C)cc1 (stereo unspecified) | -15.64%
CC(C)C1CN(C(=O)c2ccc3nccnc3c2)CCS1 (stereo unspecified) | 43.29%
Cc1cccc(OCCC(=O)N2CCCN(CC(N)=O)CC2)c1C | -5.2%
Cc1cc(CNCc2c(C(C)C)nn(C)c2N2CCOCC2)no1 | 22.16%
CCCC1(CO)CCCN(C(=O)CCCn2nc(C)cc2C)C1 (stereo unspecified) | 1.1%
COc1cc2nc3n(c(=O)c2cc1OC)CCN(C(=O)C1CCC1)CC3 | -50.24%
CN(CC1CCCC1)C(=O)c1cn(C)nc1-c1cccnc1 | 32.67%
CN(C)CCNC(=O)c1cc(-c2cnc(N3CCCC3)nc2)cn1C | 9.79%
CCN(CC)C(=O)C(c1ccccc1)N1CCn2c(C)nnc2C1 (stereo unspecified) | 63.95%
CCc1cc(CN2CCCCC2c2ccc(F)cc2)on1 (stereo unspecified) | -19.3%
O=C1OCCN1CCc1nc(-c2cc3c4c(c2)CC(=O)N4CCC3)cs1 | 78.51%
OC1(Cn2ccc3ncccc32)CCN(Cc2cc(F)cc(F)c2)CC1 | 31.56%
COc1cccc2c1OCC(C(=O)NCCCn1nc(C)c(Cl)c1C)C2 (stereo unspecified) | 50.59%
O=C(CCC(=O)N1CCCC1c1ccsc1)N1CCOCC1 (stereo unspecified) | -26.92%
COCC1N(C(=O)c2ccco2)C2CCC1(O)CC2 (stereo unspecified) | 3.88%
CC(c1nc(C2CC2)no1)N1CCc2c(ncn2C2CC2)C1 (stereo unspecified) | -40.15%
Cc1ccc(C(=O)N2CCC(Oc3ccc(F)cc3F)CC2)c(=O)[nH]1 | 60.31%
Cc1ccc(OCC(=O)NS(=O)(=O)c2c(C)noc2C)cc1C | 57.33%
O=C(N[C@@H]1CN(Cc2ccoc2)C[C@@H]2CCCO[C@@H]21)C1CCC1 | -8.62%
Cc1nc(N2CCOCC2)nc2c1CCN(C(=O)C1(C#N)CC1)CC2 | -24.04%
CCCS(=O)(=O)N1CCC(n2nc(-c3cc(C)oc3C)ccc2=O)CC1 | -17.72%

SMILES | INHIBITION
CC(C)c1cnc(CN2C(=O)CC3(CCSC3)C2=O)o1 (stereo unspecified) | -21.1%
COc1nc2c(cc1C(=O)N1C[C@@H](N)C[C@H]1C(=O)NC(C)C)CCC2 | 63.17%
CN1CCC(c2nnc3ccc(C(=O)N4CCCCC4)cn23)C1 (stereo unspecified) | 23.43%
Cn1cc(CNC2CCCN(Cc3noc(C4CC4)n3)C2)cn1 (stereo unspecified) | 2.08%
O=C(NC1CCCC1)N1CC[C@H]2[C@H]1CCN2c1nncs1 | 49.25%
COCCN1CCN(Cc2coc(-c3ccccc3Cl)n2)CC1 | 11.9%
Cc1cnc(CN(Cc2ccc(C#N)cc2F)C2CCN(C)C2)o1 (stereo unspecified) | 60.84%
c1cc(CNCc2ccnc(N3CCOCC3)c2)c2c(c1)OCCO2 | 1.22%
CC(C)[C@@H]1CN(Cc2cnc(C3CCCCC3)nc2)C[C@H]1N(C)C | -1.57%
O=c1c(=CS(=O)(=O)Nc2ccccc2)[nH]c(=O)n2cccc12 | 53.68%
N#Cc1cccnc1N1CCN(C(=O)c2cccs2)CC1 | 23.76%
Cc1nccn1CCC1CCN(C2CCC3(CCNCC3)CC2)CC1 | 34.52%
CCCS(=O)(=O)N1CCCC1c1cccc(N(C)C)c1 (stereo unspecified) | -46.3%
CCOC(=O)N1CCC(NC(C)c2ccccc2-n2cccn2)CC1 (stereo unspecified) | 52.89%
O=C(c1cnc(-c2cccs2)s1)N1CCCC(n2ccnc2)C1 (stereo unspecified) | 64.16%
CCCN(C)c1ccc(C(=O)Nc2c(C)nn(C(C)C)c2C)cc1 | -17.64%
O=C(NCC1CCOC1)c1csc(-c2cccc(Cl)c2)n1 (stereo unspecified) | 25.74%
Cc1ccc(S(=O)(=O)NC[C@H]2OC[C@@H](NCc3ccncc3)[C@@H]2O)cc1 | 16.47%
Cc1ccccc1OCCCC(=O)N1CCCC(n2cncn2)C1 (stereo unspecified) | 39.54%
COCCN(C)C[C@@H]1CN(C(=O)c2sc3ccccc3c2C)C[C@@H]1CO | 25.45%
CNC(=O)C(C)(C)N1CCC[C@H]1C(=O)NC1CC1 | 24.91%
CN1CCN(C(=O)c2cc3sccc3n2Cc2ccccc2F)CC1 | -10.78%

SMILES | INHIBITION
COc1ccc(CN2CCC(c3cc(O)nc(C)n3)C2)c(F)c1 (stereo unspecified) | -30.34%
COc1cccc(-c2noc(C3CCN(Cc4ccncc4)C3)n2)c1 (stereo unspecified) | -22.79%
O=S(=O)(NC1CCCN(c2ncccn2)C1)N1CCCCCC1 (stereo unspecified) | -56.93%
CC(C)NC(=O)CNC(=O)N1CCc2c([nH]c3ccc(Cl)cc23)C1 | 43.4%
Cc1cc(C)cc(OCC(=O)N2CCC2)c1 | 16.8%
CNc1cc2c(nn1)CCN(C(=O)c1ccc3c(c1)OCO3)C2 | 50.18%
O=C(c1cc2c(s1)CCC2)N1CCCC1Cn1cccn1 (stereo unspecified) | 17.39%
CC(C)OC(=O)c1ccc(Cl)c(NC(=O)NCCN2CCOCC2)c1 | 50.94%
CNC(=O)c1cc2c(nc1NC(C)C)CCN(C(=O)NC(C)C)CC2 | 54.06%
CC(C)N(CCCNC(=O)C1CC(=O)N(C)C1)S(C)(=O)=O (stereo unspecified) | 2.97%
c1ccc(-c2nc(CN3CCOC(Cn4cccn4)C3)co2)cc1 (stereo unspecified) | 62.13%
COc1ccc2c(c1)OCC(CNC(=O)c1cc[nH]c1C)C2 (stereo unspecified) | 23.79%
CCn1c(CC2CCN(C(=O)c3cc(C(C)C)n[nH]3)CC2)n[nH]c1=O | 3.06%
CCc1nnc2n1CCN(C=C1NN=C(c3occc3C)O1)C2 | -27.57%
CCN(CCCN1CCOCC1)C(=O)c1cnn(CC)c1 | 35.54%
O=C(c1cccc(F)c1)N1CCc2ncc(Cn3cccn3)n2CC1 | -39.07%
CC(=O)N1C[C@H]2CCCN(Cc3ccc(C)o3)[C@H]2C1 | -41.73%
Cc1cccc(S(=O)(=O)NC(=O)c2ccc3c(c2)nnn3C)c1 | 53.99%
CN1CCCC(CCC(=O)N2CCc3sc(C(=O)N(C)C)cc3C2)C1 (stereo unspecified) | 74.44%
COC(=O)c1ccc(C(=O)NCc2ccc(Br)cc2)cn1 | 38.67%
CCc1cnc(CN(C(C)=O)C2CCN(CCc3ccccn3)C2)o1 (stereo unspecified) | 35.65%
O=C(N[C@@H]1CCC[C@@H](N2CCCC2)[C@@H]1O)c1cc2ccccc2[nH]1 | 14.49%

SMILES | INHIBITION
COc1ccc(CCCN(C)C(=O)c2cc(Cl)c[nH]2)cc1OC | 32.31%
Cc1[nH]ccc1C(=O)N1CCC2(CC1)c1nc[nH]c1CCN2S(C)(=O)=O | 0.31%
CCn1ccnc1CN1CCN(CC(=O)NC(C2CC2)C2CC2)CC1 | 29.19%
Cc1nc2c(c(NCCc3nccs3)n1)CCN(CC1CC1)CC2 | -28.09%
Cc1nnc2n1CCN(CCC(=O)Nc1sccc1C#N)C2 | -7.41%
Cc1nc2n(n1)CC(NCC(=O)Nc1cc(C)on1)CC2 (stereo unspecified) | -2.87%
Cc1nnc2n1CCN(Cc1nc(-c3ccoc3)no1)C2 | -25.13%
Cc1cccc(CN2CCCC23CCNC3)n1 (stereo unspecified) | 63.89%
c1ccc(Cn2ccnc2CN2CCOC(Cn3cccn3)C2)cc1 (stereo unspecified) | 11.1%
Cn1cccc1CN(C(=O)CC(CC(=O)O)c1cccs1)C1CC1 (stereo unspecified) | 81.52%
CCOC(=O)[C@]12CCCN(Cc3cccs3)C[C@H]1CN(C(C)C)C2 | -10.41%
CCn1cc(NC(=O)NCC(C)O)cn1 (stereo unspecified) | 62.13%
CCN1CCCC1CNC(=O)c1cc(COc2cccc(F)c2)[nH]n1 (stereo unspecified) | 21.67%
COC(=O)c1cnc(/C=C/c2ccc(C(=O)O)cc2)s1 | 23.45%
Cc1cc(C)cc(-c2cc(C3CCOC3)c(C#N)c(N)n2)c1 (stereo unspecified) | 59.27%
CNS(=O)(=O)c1ccc(C(=O)NCCNc2ncccn2)cc1 | -75.02%
CCOc1ccc(C(=O)N2CCCC2c2cnn(C)c2)cn1 (stereo unspecified) | -1.02%
Cc1ccc(-c2n[nH]cc2CNCCn2cccn2)o1 | 7.85%
